The values that follow come from PubChem BioAssay (Tox21).

Several values for one entry are separate records, joined by “and”; a condition that tells them apart may be missing. Equal values may be shown once. A structure can be active in one record and inactive in another. Activity calls are given as the source filed them. Unless noted, calls come from the whole dose curve; as a rule, active = well fitted curve in the direction sought with a large enough effect in the repeat runs; inconclusive = weak or mixed curves; inactive = no such curve, though single readings can be large; an effect the other way counts as inactive or inconclusive.

Test [1] can be described thus: qHTS assay to identify small molecule antagonists of the glucocorticoid receptor (GR) signaling pathway - cell viability counter screen (AID 720693). Note: nearly all actives have a fitted effect of over 55% in size. Note: potency is the fitted concentration of half-maximal effect. On the technique in general: In qHTS, concentration-response curves come from the screen itself.
The nature of test [2]: qHTS assay for identifying genotoxic compounds that show differential cytotoxicity against isogenic chicken DT40 cell lines with known DNA damage response pathways - wild type cell line (AID 743012). Note: nearly all actives have a fitted effect of over 60% in size. Note: potency is the fitted concentration of half-maximal effect. A digest of the protocol:
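CellTiter-Glo luminescence readout of viability in wild type DT40 cells after 40 h compound exposure at 37 C/5% CO2; 300 cells/well; reagent incubated 30 min at room temperature before reading.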

Test [3] is described as follows: qHTS assay for identifying genotoxic compounds that show differential cytotoxicity against isogenic chicken DT40 cell lines with known DNA damage response pathways - Rev3 mutant cell line (AID 743014). Note: nearly all actives have a fitted effect of over 55% in size. Note: potency is the fitted concentration of half-maximal effect.
Test [4] in a line: qHTS assay for identifying genotoxic compounds that show differential cytotoxicity against isogenic chicken DT40 cell lines with known DNA damage response pathways - Rad54/Ku70 mutant cell line (AID 743015). Note: nearly all actives have a fitted effect of over 60% in size. Note: potency is the fitted concentration of half-maximal effect.
The nature of test [5]: qHTS assay to identify small molecule antagonists of the androgen receptor (AR) signaling pathway - cell viability counter screen (AID 743033; note: nearly all actives have a fitted effect of over 45% in size).
The nature of test [6]: qHTS assay to identify small molecule antagonists of the androgen receptor (AR) signaling pathway using the MDA cell line - cell viability counter screen (AID 743041; note: nearly all actives have a fitted effect of over 45% in size). A digest of the protocol:
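Cytotoxicity counter screen: MDA-kb2 AR-luc cells, compound + R1881, 16 h, 37C, 0% CO2; CellTiter-Fluor added at 15.5 h, fluorescence read after 30 min.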

For test [7], the system named is thyroid hormone receptor (rat, GH3 cells). Nature of the test: qHTS assay to identify small molecule agonists of the thyroid receptor (TR) signaling pathway (AID 743066; calls by dose curve).
A short description of test [8]: qHTS assay to identify small molecule antagonists of the estrogen receptor alpha (ER-alpha) signaling pathway - cell viability counter screen (AID 743074; calls by dose curve;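 note: HEK293 cells carrying ER-alpha-UAS-bla reporter stimulated with 17beta-estradiol; nearly all actives have a fitted effect of over 45% in size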; note: potency is the fitted concentration of half-maximal effect).
Test [9] concerns the target Estrogen receptor (Homo sapiens) (UniProt P03372). Put plainly: qHTS assay to identify small molecule agonists of the estrogen receptor alpha (ER-alpha) signaling pathway using the BG1 cell line (AID 743079). Note: nearly all actives have a fitted effect of over 20% in size. Note: potency is the fitted concentration of half-maximal effect.
The nature of test [10]: qHTS assay to identify small molecule antagonists of the estrogen receptor alpha (ER-alpha) signaling pathway using the BG1 cell line (AID 743080; calls by dose curve;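 note: BG1 cells stimulated with 17beta-estradiol alongside compound; nearly all actives have a fitted effect of over 25% in size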; note: potency is the fitted concentration of half-maximal effect). A digest of the protocol: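 BG1-Luc-4E2 cells (endogenous full-length ER-alpha, 4xERE luciferase) hormone-starved 5 days in charcoal-stripped FBS, plated 4,000/well for 24 h, then compound plus 17beta-estradiol for 21.5 h at 37 C; ONE-Glo luminescence read.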

In another test the target is Aromatase (Homo sapiens) (UniProt P11511). Nature of the test: qHTS assay to identify aromatase inhibitors (AID 743083). Note: nearly all actives have a fitted effect of over 55% in size. Note: potency is the fitted concentration of half-maximal effect.
Test [11] is described as follows: qHTS assay to identify small molecule antagonists of the thyroid receptor (TR) signaling pathway - cell viability counter screen (AID 743064). Note: nearly all actives have a fitted effect of over 50% in size. Note: potency is the fitted concentration of half-maximal effect. A digest of the protocol: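 Rat GH3 pituitary tumor cells stably expressing two TR response elements driving luciferase were plated, rested 4 h, then dosed with library compounds and T3 (1 nM final). After 23.5 h at 37 °C, CellTiter-Fluor was added for 30 min and fluorescence recorded.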

The target in test [12] is Estrogen receptor (Homo sapiens) (UniProt P03372). Put plainly: qHTS assay to identify small molecule antagonists of the estrogen receptor alpha (ER-alpha) signaling pathway (AID 743069; active = well fitted curve in the direction sought with a large enough effect in the signal ratio in the repeat runs, not every such curve was filed as active; inconclusive = weak or mixed curves, or effect the other way; inactive = no such curve, though single readings can be large or run the other way; the % refers to the signal ratio). A digest of the protocol:
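Beta-lactamase FRET fluorescence is read after 2 hr at room temperature with LiveBLAzer B/G substrate. Before that, ER-alpha-bla HEK293 cells sit 4 hr after plating, then receive compound plus 17beta-estradiol and incubate 18 hr at 37C.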

Test [13] shares this target. Put plainly: qHTS assay to identify small molecule agonists of the estrogen receptor alpha (ER-alpha) signaling pathway (AID 743075; calls by dose curve;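 note: HEK293 GripTite cells with ER-alpha and UAS-driven beta-lactamase reporter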; note: potency is the fitted concentration of half-maximal effect).
The nature of test [14]: qHTS assay to identify small molecule antagonists of the estrogen receptor alpha (ER-alpha) signaling pathway using the BG1 cell line - cell viability counter screen (AID 743081).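 Note: compound given together with 17beta-estradiol as the ER stimulus; series mostly up to about 70 µM; nearly all actives have a fitted effect of over 45% in size.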
Test [15] is described as follows: qHTS assay to identify small molecule antagonists of the thyroid receptor (TR) signaling pathway (AID 743065). Note: nearly all actives have a fitted effect of over 55% in size. Note: potency is the fitted concentration of half-maximal effect. A digest of the protocol:
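GH3.TRE-Luc rat pituitary cells (two TREs driving luciferase) were dosed with compound, then stimulated with 1 nM T3 (final) for 23.5 h at 37 C. ONE-Glo luminescence was the read-out, with CellTiter-Fluor fluorescence as the cytotoxicity counter-screen.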
% is set by controls: 0 for no effect and ±100 for the full control effect.

Chain of Estrogen receptor (Homo sapiens) (P03372 whole entry, looked up): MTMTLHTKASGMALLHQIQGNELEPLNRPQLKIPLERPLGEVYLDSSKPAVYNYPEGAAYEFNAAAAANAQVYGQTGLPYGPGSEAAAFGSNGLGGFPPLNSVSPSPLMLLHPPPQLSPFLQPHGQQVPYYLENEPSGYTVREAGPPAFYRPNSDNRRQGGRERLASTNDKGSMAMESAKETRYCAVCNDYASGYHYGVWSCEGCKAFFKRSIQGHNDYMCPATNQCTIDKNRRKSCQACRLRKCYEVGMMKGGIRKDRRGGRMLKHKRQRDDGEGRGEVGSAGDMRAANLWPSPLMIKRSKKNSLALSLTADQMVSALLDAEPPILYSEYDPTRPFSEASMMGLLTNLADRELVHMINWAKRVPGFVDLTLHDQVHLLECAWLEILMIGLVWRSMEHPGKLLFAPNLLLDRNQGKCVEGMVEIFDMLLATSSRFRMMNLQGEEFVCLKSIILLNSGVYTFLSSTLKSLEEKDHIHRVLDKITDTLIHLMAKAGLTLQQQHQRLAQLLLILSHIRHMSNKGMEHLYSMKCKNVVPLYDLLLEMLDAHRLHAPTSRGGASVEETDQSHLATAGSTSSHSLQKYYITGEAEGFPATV
Chain of Aromatase (Homo sapiens) (P11511 whole entry, looked up): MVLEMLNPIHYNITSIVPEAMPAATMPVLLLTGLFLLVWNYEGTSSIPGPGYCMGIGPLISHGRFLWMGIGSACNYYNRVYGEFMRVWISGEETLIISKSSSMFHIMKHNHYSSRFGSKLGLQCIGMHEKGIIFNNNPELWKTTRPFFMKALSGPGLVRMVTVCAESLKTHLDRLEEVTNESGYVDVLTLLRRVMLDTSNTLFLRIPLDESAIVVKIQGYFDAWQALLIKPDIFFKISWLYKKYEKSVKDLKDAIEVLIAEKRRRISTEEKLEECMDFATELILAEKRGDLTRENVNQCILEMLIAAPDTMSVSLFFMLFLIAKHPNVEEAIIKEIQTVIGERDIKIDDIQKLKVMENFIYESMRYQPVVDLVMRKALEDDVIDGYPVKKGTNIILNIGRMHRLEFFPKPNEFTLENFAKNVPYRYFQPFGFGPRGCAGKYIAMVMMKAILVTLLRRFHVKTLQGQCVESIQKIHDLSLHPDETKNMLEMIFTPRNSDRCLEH

On to `O=S(=O)(O)c1ccccc1/C=C/c1ccc(-c2ccc(/C=C/c3ccccc3S(=O)(=O)O)cc2)cc1`, for which the Potency result in test [1], in [2], in test [3], in [4], in test [5] and in test [6] was “inactive” each time. In addition, the Potency entry (in test [8]; in test [9]; in test [10]; in the test with Aromatase (Homo sapiens)) was “inactive” each time. Moreover, the call in test [7] was inactive.

Turning to `COc1cc(/C=C/c2ccccc2)oc(=O)c1`, the Potency result in test [1], in [2], in [3], in test [4], in [5] and in [6] was “inactive” each time. The Potency entry (in test [11]; in test [12]; in test [8]; in [13]; in [14]; with Aromatase (Homo sapiens)) was “inactive” each time. For the same compound, the result in [7] was inactive. In [9], the Potency was 2.52 µM (active).

On to `COc1cc(C)ccc1O`, for which the Potency entry in [1], in [2], in test [3], in test [4], in test [5] and in test [6] was “inactive” each time. The Potency entry (in [15]; in test [8]; in test [9]; in test [10]; with Aromatase (Homo sapiens)) was “inactive” throughout. Further, the outcome in test [7] was inactive.

On to `CCCCC/C=C\C/C=C\CCCCCCCC(=O)O`, for which the Potency result in test [1], in test [2], in test [3], in [5], in test [6] and in test [11] was “inactive” in each case. In addition, the Potency entry in test [12], in [8], in [13], in [9], in test [10] and in test [14] was “inactive” throughout. In addition, the Potency result with Aromatase (Homo sapiens) was “inactive”. For the same compound, the Potency result in test [4] is “inactive and 54.5 µM (active)”. Besides, the compound was classed as inactive in [7].

Consider `Cc1c(C)c2c(c(C)c1OC(=O)c1cccnc1)CC[C@@](C)(CCC[C@H](C)CCC[C@H](C)CCCC(C)C)O2`, for which the Potency result in test [1], in [2], in test [3], in test [4], in test [5] and in [6] was “inactive” throughout. Also, the Potency entry in test [12], in test [8], in test [13], in [9], in test [10] and in [14] was “inactive” in each case. Also, in the test with Aromatase (Homo sapiens), the Potency entry is “inactive”. For the same compound, the outcome in [7] was inactive.

Turning to `COc1ccc(NC(=O)CC(C)=O)cc1`, the Potency result in test [1], in test [2], in test [3], in [4], in [5] and in [6] was “inactive” in each case. Also, the Potency entry (in test [11]; in test [15]; in test [8]; in [14]; in the test with Aromatase (Homo sapiens)) was “inactive” throughout. The result in test [7] was inactive.

As to `O=C1C(c2[nH]c3ccc(S(=O)(=O)O)cc3c2O)=Nc2ccc(S(=O)(=O)O)cc21`, the Potency entry in test [1], in [2], in test [3], in test [5], in [6] and in test [11] was “inactive” in each case. In addition, the Potency result (in test [8]; in test [14]; with Aromatase (Homo sapiens)) was “inactive” each time. In test [4], the Potency result is “inactive and 30.6 µM (active)”. The compound was classed as inactive in [7].

As to `O=[N+]([O-])c1ccc(F)c(Cl)c1`, the Potency result in test [1], in [2], in [3], in [4], in test [5] and in test [6] was “inactive” each time. For the same compound, the Potency entry (in [11]; in test [15]; in test [8]; in [14]; with Aromatase (Homo sapiens)) was “inactive” throughout. Further, in test [7], the outcome was inactive.

Turning to `CCC(CC)C(C)CCOC(C)=O` (stereo not given), the Potency result in test [1], in test [2], in test [3], in test [4], in test [5] and in test [6] was “inactive” in each case. The Potency entry (in test [11]; in test [15]; in test [8]; in test [14]; with Aromatase (Homo sapiens)) was “inactive” each time. Further, in test [7], the compound was classed as inactive.

Take `O=C(O)CN(CCN(CC(=O)O)CC(=O)O)CC(=O)O`: the Potency result in test [1], in test [2], in test [4], in [5], in test [6] and in [8] was “inactive” in each case. In addition, the Potency entry (in [14]; with Aromatase (Homo sapiens)) was “inactive” each time. For the same compound, the activity, negative = cytotoxicity in test [3] was 5.28% [at 3.82 µM] (inactive).

Take `O=c1[nH]c(=O)n([C@H]2C[C@H](O)[C@@H](CO)O2)cc1F`: the Potency entry in [1], in [5], in test [6], in [13], in [9] and in test [14] was “inactive” throughout. In the test with Aromatase (Homo sapiens), the Potency entry was “inactive”. Besides, the Potency in [2] was 5.3 nM (active); in test [3] it was 3.8 nM (active); in [4], 1.9 nM (active); in [15], 0.75 µM (active); in [8], 0.379 µM (active). Also, in test [7], the call was inactive.

In the case of `Cc1ccc(O)c(O)c1`, the Potency in test [1] is 53.4 µM (active); in test [2] it was 16700 nM (active); in test [3], 13300 nM (active); in test [4], 21100 nM (active); in test [11], 29.8 µM (active); in test [13], 53.4 µM [inconclusive] (active). Moreover, the Potency in the test with Aromatase (Homo sapiens) was 66.6 µM (active). The Potency entry in test [5], in [6], in test [8], in test [9] and in test [10] was “inactive” each time. The call in [7] was inactive.

With `CN(C)C(=O)COC(=O)Cc1ccc(OC(=O)c2ccc(N=C(N)N)cc2)cc1`, the Potency entry in [1], in test [2], in [3], in [4], in test [5] and in [6] was “inactive” in each case. For the same compound, the Potency result in test [11], in test [8] and in [14] was “inactive” each time. The call in test [7] was inactive.

`C#C[C@]1(OC(C)=O)CC[C@H]2[C@@H]3CCC4=C[C@@H](OC(C)=O)CC[C@@H]4[C@H]3CC[C@@]21C`: the Potency entry (in [1]; in test [5]; in test [6]; in test [8]; in [14]; with Aromatase (Homo sapiens)) was “inactive” in each case. The Potency in [2] is 3.76 µM (active) and 6.68 µM (active); in test [3] it was 10.6 µM (active) and 16.8 µM (active); in test [4], 10.6 µM (active) and 11.9 µM (active); in test [13], 0.0085 µM [inconclusive] (active); in [9], 0.7 nM (active) and 4.7 nM (active); in test [10], 33.5 µM (active).

Regarding `Cc1ccc(C(C)C)cc2c(C)ccc1-2`, the Potency entry in [1], in test [2], in test [3], in [4], in test [5] and in test [6] was “inactive” throughout. Also, the Potency entry in test [11], in [12], in [8], in test [13], in [9] and in test [10] was “inactive” each time. For the same compound, the Potency entry (in test [14]; in the test with Aromatase (Homo sapiens)) was “inactive” in each case. For the same compound, in [7], the compound was classed as inactive.

On to `CCCC1CCC(=O)CC1`, for which the Potency result in test [1], in [2], in test [3], in test [4], in test [5] and in [6] was “inactive” throughout. Moreover, the Potency result in test [11], in test [12], in test [8], in test [13], in test [9] and in test [10] was “inactive” each time. Further, the Potency entry (in [14]; with Aromatase (Homo sapiens)) was “inactive” throughout. For the same compound, in test [7], the call was inactive.
